High-throughput results (PubChem BioAssay)
BL2 CD40 inh = CD40 pathway inhibition in BL2 cells; BL2 NF-kB luciferase reporter, CD40L-induced, 4 h; inhibition, % at 10 µM; 0.94% of 83,000 active;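 active means mean inhibition of at least 50% with a set share of replicates also reaching that level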;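 further: 0% = neutral control wells and 100% = IKK inhibitor VII at 50 µM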
* hit, by the source's call; [ ] = another dose, or the depositor's remark. This is one part of a sample in which hits are shown more often than they occur.

How did CN(C)CC(=O)Nc1ccc2c(c1)[C@@H]1C[C@H](CC(=O)N3CCCCC3)O[C@@H](CO)[C@@H]1O2 do in these assays?
BL2 CD40 inh: -3[25 µM]

Results for COc1ccc(S(=O)(=O)Nc2ccc3c(c2)CC(=O)N([C@@H](C)CO)C[C@H](C)[C@H](CN(C)C(=O)Nc2c(C)noc2C)O3)cc1 ?
BL2 CD40 inh: -2[25 µM]

Results for O=C(C[C@@H]1C=C[C@H](NC(=O)Nc2ccc3c(c2)OCO3)[C@H](CO)O1)NCCCN1CCOCC1 ?
BL2 CD40 inh: 0[25 µM]

Results for O=C(CN1CCOCC1)N[C@H]1CC[C@H](CCn2cc(C3CCCC3)nn2)O[C@H]1CO ?
BL2 CD40 inh: 4

How did CN1CCN(C(=O)C[C@@H]2CC[C@@H]3[C@@H](COc4ccc(NC(=O)c5cccs5)cc4C(=O)N3C)O2)CC1 do in these assays?
BL2 CD40 inh: -16[25 µM]

What do the screens show for `CCn1c2ccccc2c2cc(/C=C(/C#N)C(N)=S)ccc21`?
BL2 CD40 inh: -5

What do the screens show for `C[C@@H]1CN([C@@H](C)CO)C(=O)c2ccccc2-c2ccccc2CO[C@@H]1CN(C)Cc1ccc(Oc2ccccc2)cc1`?
BL2 CD40 inh: 62*[25 µM]

Results for CC(=O)N1CC[C@@H]2[C@H](CO)Nc3ccc(-c4ccccc4)cc3[C@@H]21 ?
BL2 CD40 inh: -36[25 µM]

What do the screens show for `CC(=O)N(C(C)=O)c1ncnc2c1c(-c1ccc(Cl)cc1)nn2C(C)(C)C`?
BL2 CD40 inh: 55*

How did COC(=O)C[C@H]1C[C@H]2c3cc(NC(=O)Nc4ccccc4)ccc3O[C@H]2[C@@H](CO)O1 do in these assays?
BL2 CD40 inh: -2[25 µM]

How did CN(C)C(=O)c1cccc(-c2ccccc2[C@@H]2[C@@H](C#N)N(C(=O)C3CCCC3)[C@H]2CO)c1 do in these assays?
BL2 CD40 inh: -4

How did COc1ccc(CN(C)C[C@H]2OCCCC[C@H](C)Oc3ccc(NS(=O)(=O)c4ccc(Cl)cc4)cc3C(=O)N([C@H](C)CO)C[C@H]2C)cc1 do in these assays?
BL2 CD40 inh: 63*

How did CC(=O)Nc1ccc2c(c1)CC(=O)N(C)C[C@H](C)[C@@H](CN(C)S(C)(=O)=O)O2 do in these assays?
BL2 CD40 inh: -4

How did N#C[C@@H]1[C@@H](c2ccc(C#Cc3cccc(F)c3)cc2)[C@@H](CO)N1C(=O)C1CCCC1 do in these assays?
BL2 CD40 inh: -47

Results for O=C(C[C@@H]1C[C@H]2c3cc(NS(=O)(=O)c4ccc(F)cc4)ccc3O[C@H]2[C@H](CO)O1)N1CCc2ccccc2C1 ?
BL2 CD40 inh: 22[25 µM]

What do the screens show for `Nc1ncnc2c1ncn2CCNCCc1ccccc1`?
BL2 CD40 inh: 0

How did CCc1nnc(NS(=O)(=O)c2ccc(Nc3ccc([N+](=O)[O-])c4nonc34)cc2)s1 do in these assays?
BL2 CD40 inh: 16

What do the screens show for `O=C(/C=C/c1ccccc1)Nc1cccc(C(=O)O)c1`?
BL2 CD40 inh: 82*

Results for Cc1ccc(-c2cc(C(=O)N3CC(C)OC(C)C3)c3ccccc3n2)o1 (stereo unspecified) ?
BL2 CD40 inh: 114*

What do the screens show for `N#C[C@H]1[C@H](c2ccc(C3=CCCC3)cc2)[C@@H](CO)N1C(=O)C1CCOCC1`?
BL2 CD40 inh: -13[25 µM]

Results for CC(=O)N(C)C[C@H]1Oc2ccc(NS(C)(=O)=O)cc2CC(=O)N(C)C[C@@H]1C ?
BL2 CD40 inh: -1

How did C[C@H]1CN([C@@H](C)CO)C(=O)Cc2cc(NS(=O)(=O)c3ccc(F)cc3)ccc2O[C@@H]1CN(C)Cc1ccncc1 do in these assays?
BL2 CD40 inh: 3[25 µM]

What do the screens show for `COc1ccc2c3c([nH]c2c1)[C@H](CO)N(S(C)(=O)=O)CC31CN(C(=O)Cc2cccnc2)C1`?
BL2 CD40 inh: -6[25 µM]

How did COc1ccc(-c2nc(NC(=O)c3ccco3)sc2C)cc1 do in these assays?
BL2 CD40 inh: 51*

How did COc1ccc(C(=O)Nc2ccc(N3CCOCC3)cc2)cc1S(=O)(=O)N1CCOCC1 do in these assays?
BL2 CD40 inh: 17*

How did O=C(CN1c2ccccc2Sc2ccccc21)N/N=C/c1ccc(Cl)cc1 do in these assays?
BL2 CD40 inh: 16

What do the screens show for `CCCNC(=O)N1[C@H](CO)[C@@H](c2ccc(C3=CCCC3)cc2)[C@@H]1CN(C)C(C)=O`?
BL2 CD40 inh: -13[25 µM]

Results for O=S(=O)(c1cccc2cnccc12)N1CCCNCC1 ?
BL2 CD40 inh: -6[25 µM]

How did O=C(Nc1ccccc1)c1ccc(-c2ccc([N+](=O)[O-])cc2)o1 do in these assays?
BL2 CD40 inh: -47

What do the screens show for `Cc1c(C(=O)N2CCCC(C(F)(F)F)C2)oc2ccccc12` (stereo unspecified)?
BL2 CD40 inh: -22

What do the screens show for `COc1ccc2c3c([nH]c2c1)[C@@H](CO)N(C(=O)Nc1ccc(F)cc1)CC31CCN(Cc2cc(F)ccc2F)CC1`?
BL2 CD40 inh: -3

What do the screens show for `C[C@]12CC[C@H](O)CC1=CCC1C2CC[C@@]2(C)C1CC[C@@H]2NC(=O)[C@@H](N)Cc1ccccc1` (stereo partly specified)?
BL2 CD40 inh: 10
